Test systems include TXK; TYRO3; ULK1; ULK2; ULK3; VRK2; WEE1; WEE2; WNK1; WNK2; WNK3; WNK4.
Details in all cases: Compound Concentration (nM):1000
In assay [1] the test system is TYK2(JH1domain-catalytic).
Assay [2] deals with TYK2(JH2domain-pseudokinase).
For a further assay, the system named is T1, VEGFR2.
T1 construct: gene KDR

For the next assay, the system named is T2, VPS34.
T2 construct: gene PIK3C3

The next assay relates to T3, YANK1.
T3 construct: gene STK32A

The subject of a further assay is T4, YANK2.
T4 construct: gene STK32B

A further assay relates to T5, YANK3.
T5 construct: gene STK32C

Another assay concerns T6, YES.
T6 construct: gene YES1
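Note: KINOMEscan scanMAX binding as percent activity remaining versus control; lower means stronger binding.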

Take `Cl.O=S1CCN(Cc2ccc(-c3ccc4ncnc(Nc5ccc(OCc6ccccc6)c(F)c5)c4c3)o2)CC1` [GW576924A]: the “Percent Control” value with TXK came out at 100%; in assay [1], 100%; in [2], 100%; with TYRO3, 100%; with ULK1 it was 90%; in the assay with ULK2 it was 100%. Further, the “Percent Control” value in the assay with ULK3 is 94%; in the assay with VEGFR2, 97%; in the assay on VPS34, 100%; in the assay on VRK2, 100%; in the assay on WEE1, 100%; in the assay on WEE2 it was 100%. For the same compound, the “Percent Control” value with WNK1, in the assay on WNK2, in the assay on WNK3, in the assay on WNK4, in the assay with YANK1 and in the assay on YANK2 was 100% in each case. Also, the “Percent Control” value in the assay on YANK3 and with YES was 100% in each case.
As to `CN(C)CCNC(=O)Nc1ccc(N(C)c2ccnc(Nc3ccc(CS(C)(=O)=O)cc3)n2)cc1.Cl` [GW830900A], the “Percent Control” value in the assay with TXK was 61%; in assay [1], 35%; in assay [2], 49%; with TYRO3, 85%; in the assay with ULK1, 94%; in the assay with ULK2, 97%. Moreover, the “Percent Control” value in the assay with ULK3 was 80%; in the assay on VEGFR2 it was 21%; in the assay with VPS34, 77%; with VRK2, 100%; with WEE1, 94%; in the assay on WEE2, 88%. Further, the “Percent Control” value was 92% in the assay on WNK1; 64% in the assay on WNK2; 99% in the assay with WNK3; 100% in the assay with WNK4; 68% in the assay on YANK1; 100% in the assay with YANK2. Moreover, the “Percent Control” value with YANK3 is 100%; in the assay on YES, 77%.
Regarding `COc1cc(C)c(N(C)C(=O)CN(C)C)cc1Nc1nc(Nc2cccc(F)c2C(N)=O)c2cc[nH]c2n1` [GSK2219385], the “Percent Control” value in the assay with TXK is recorded as 90%; in assay [1], 100%; in [2], 100%; with TYRO3, 100%; in the assay with ULK1, 72%; in the assay with ULK2, 80%. For the same compound, the “Percent Control” value in the assay with ULK3 was 100%; with VEGFR2, 100%; with VPS34, 82%; in the assay with VRK2, 62%; with WEE1 it was 100%; with WEE2, 90%. Also, the “Percent Control” value was determined as 100% with WNK1; 100% in the assay on WNK2; 100% with WNK3; 81% with WNK4; 87% in the assay with YANK1; 100% in the assay with YANK2. Also, the “Percent Control” value in the assay with YANK3 is recorded as 85%; in the assay on YES, 96%.
Take `Cl.O=C(O[C@H]1CN[C@H](C#Cc2cc3ncnc(Nc4ccc5c(cnn5Cc5ccccc5)c4)c3s2)C1)N1CCOCC1` [GSK200398A]: the “Percent Control” value came out at 83% in the assay on TXK; 100% in [1]; 97% in [2]; 100% with TYRO3; 62% in the assay with ULK1; 86% in the assay with ULK2. Further, the “Percent Control” value with ULK3 was 91%; with VEGFR2, 89%; in the assay on VPS34 it was 98%; in the assay with VRK2 it was 87%; with WEE1, 89%; in the assay on WEE2, 96%. In addition, the “Percent Control” value in the assay with WNK1 is given as 80%; in the assay on WNK2, 94%; in the assay with WNK3 it was 100%; with WNK4, 95%; in the assay on YANK1 it was 100%; in the assay with YANK2, 100%. The “Percent Control” value in the assay on YANK3 worked out at 100%; with YES it was 98%.
Take `Cl.O=C(Nc1ccc(Oc2ccc3[nH]c(NC(=O)c4ccccc4)nc3c2)cc1)Nc1cc(C(F)(F)F)ccc1F` [GW709042A]: the “Percent Control” value in the assay on TXK is reported as 97%; in [1] it was 100%; in assay [2] it was 100%; in the assay with TYRO3, 94%; in the assay on ULK1, 100%; in the assay on ULK2 it was 100%. The “Percent Control” value with ULK3 is 100%; in the assay with VEGFR2, 49%; in the assay on VPS34 it was 100%; with VRK2, 100%; in the assay with WEE1, 100%; with WEE2, 100%. The “Percent Control” value is recorded as 91% with WNK1; 100% in the assay on WNK2; 88% in the assay on WNK3; 100% with WNK4; 88% in the assay on YANK1; 100% in the assay with YANK2. The “Percent Control” value in the assay with YANK3 and in the assay on YES was 100% each time.
Turning to `Cc1cc(O)cc(C)c1/C=C/c1cncc(C(N)=O)c1` [GW435821X], the “Percent Control” value in the assay with TXK was determined as 100%; in [1] it was 100%; in [2] it was 90%; with TYRO3, 100%; with ULK1, 100%; in the assay with ULK2, 97%. Moreover, the “Percent Control” value in the assay with ULK3 was 98%; with VEGFR2, 87%; with VPS34, 100%; in the assay on VRK2 it was 100%; with WEE1, 100%; in the assay on WEE2, 100%. The “Percent Control” value in the assay with WNK1 was determined as 100%; in the assay with WNK2, 100%; in the assay with WNK3, 93%; in the assay on WNK4 it was 100%; with YANK1 it was 100%; with YANK2, 100%. The “Percent Control” value in the assay with YANK3 and in the assay with YES was 100% each time.
`NS(=O)(=O)c1ccc(N/N=C2\C(=O)Nc3ccc(-c4cnco4)cc32)cc1` [GW276655]: the “Percent Control” value is 76% with TXK; 24% in [1]; 37% in assay [2]; 40% with TYRO3; 84% in the assay with ULK1; 82% in the assay on ULK2. Besides, the “Percent Control” value with ULK3 is 40%; with VEGFR2 it was 71%; in the assay on VPS34, 92%; with VRK2 it was 89%; in the assay with WEE1, 88%; with WEE2 it was 72%. Also, the “Percent Control” value in the assay with WNK1 is 87%; in the assay with WNK2 it was 100%; in the assay on WNK3, 56%; in the assay with WNK4 it was 100%; in the assay with YANK1 it was 56%; in the assay on YANK2, 100%. The “Percent Control” value in the assay with YANK3 is given as 63%; in the assay on YES it was 69%.
Take `CCS(=O)(=O)c1ccc(OC)c(Nc2ncc(-c3cccc(OC)c3)o2)c1` [GW580509X]: the “Percent Control” value in the assay with TXK amounted to 74%; in assay [1], 100%; in [2] it was 100%; with TYRO3 it was 100%; in the assay on ULK1, 87%; in the assay on ULK2, 80%. Moreover, the “Percent Control” value in the assay on ULK3 is 99%; in the assay with VEGFR2, 23%; in the assay on VPS34, 100%; with VRK2 it was 100%; with WEE1 it was 100%; in the assay with WEE2 it was 100%. In addition, the “Percent Control” value in the assay on WNK1 turned out to be 99%; in the assay on WNK2, 100%; with WNK3, 100%; in the assay on WNK4, 100%; in the assay on YANK1, 100%; in the assay on YANK2, 100%. Moreover, the figures for the “Percent Control” value in the assay on YANK3 and in the assay with YES were 100% and 74%, respectively.
As for `CC1=C(C(=O)Nc2ccc3[nH]ncc3c2)C(c2ccc(Cl)c(Cl)c2)CC(=O)N1` (centres unmarked) [GSK299115A], the “Percent Control” value amounted to 100% in the assay on TXK; 14% in [1]; 100% in [2]; 89% in the assay on TYRO3; 81% in the assay with ULK1; 72% with ULK2. Further, the “Percent Control” value in the assay with ULK3 is 87%; in the assay with VEGFR2 it was 92%; with VPS34, 83%; in the assay on VRK2, 72%; with WEE1, 84%; with WEE2, 73%. Besides, the “Percent Control” value was found to be 95% with WNK1; 100% in the assay on WNK2; 69% in the assay on WNK3; 82% in the assay with WNK4; 93% in the assay on YANK1; 82% in the assay with YANK2. Also, the “Percent Control” value in the assay with YANK3 was found to be 99%; with YES, 81%.
For the compound `NS(=O)(=O)c1ccc(Nc2ncc(-c3ccccc3)o2)cc1` [GW572399X], the “Percent Control” value was 100% in the assay on TXK; 100% in assay [1]; 100% in assay [2]; 100% in the assay with TYRO3; 100% with ULK1; 91% in the assay on ULK2. Besides, the “Percent Control” value was 88% in the assay on ULK3; 22% in the assay on VEGFR2; 100% in the assay with VPS34; 100% in the assay with VRK2; 100% in the assay on WEE1; 100% with WEE2. In addition, the “Percent Control” value in the assay with WNK1 is given as 89%; with WNK2, 100%; in the assay on WNK3, 100%; with WNK4, 100%; in the assay with YANK1, 100%; in the assay with YANK2, 100%. Also, the “Percent Control” value with YANK3 and with YES was 100% each time.

For the origin of these results see paper PMC7826789 (International Journal of Molecular Sciences, 2021).
